Hits are enriched below; roughly 15% of the tested compounds scored in any of these assays.
Gal4-VP16 FLuc = counter-screen for ROR gamma inhibitors: Gal4-VP16 reporter. 310,000 compounds, 3.5% hits. AID 2546. Drosophila S2 Gal4-VP16 UAS-luciferase, luminescence, 20 h. Potency, µM (doses to about 53.6 µM), for the others: at the highest dose activity, negative = inhibition, hits mostly inhibitors;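 also: Gal4-VP16 expression switched on by copper sulfate through the metallothionein promoter; nearly all actives have a fitted effect of over 50% in size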
ELG1 repair inh = blocks ELG1-dependent DNA repair in HEK293T cells; Potency, µM (series often up to 46.1 µM), inactives show at the highest dose activity change, negative = inhibition, actives largely listed as inhibitors; 330,000 compounds, 2.3% hits; HEK293T ELG1-luciferase reporter, luminescence, 16 h; DNA damage induced by 5-fluorouridine; AID 504467; also: nearly all actives have a fitted effect of over 55% in size
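Quantitative HTS, concentration-response format. 2,000 cells/well co-treated with 5-fluorouridine and compound, 16 hr in 5% CO2 at 37 °C; ONE-Glo luminescence read after 30 min.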
TDP1 cell CPT = growth inhibition of DT40 Tdp1-/-;hTDP1 cells with camptothecin (screen for TDP1 inhibitors); chicken DT40 Tdp1-/-;hTDP1 cells + 20 nM CPT, ATP luminescence, 48 h; Potency, µM (top dose mostly 46.2 µM), inactives show at the highest dose activity change, negative = growth inhibition, usual class: inhibitors; 420,000 compounds, 12% hits; also: nearly all actives have a fitted effect of over 55% in size
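Chicken DT40 Tdp1-/- cells complemented with human TDP1, 400 cells/well, exposed to compounds plus 20 nM camptothecin for at least 48 h at 37 C; viability read as ATP content by CellTiter-Glo luminescence.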
RORgamma inh = inhibitors of mouse ROR gamma transcriptional activity | P51450 | 310,000 compounds, 5.4% hits | Drosophila S2 Gal4-RORgamma UAS-luciferase reporter, 20 h | Potency, µM (titrated, usually from 53.6 µM), without a hit: top-dose activity change, negative = inhibition, hits mostly inhibitors; also: nearly all actives have a fitted effect of over 60% in size
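Drosophila S2 cells stably expressing Gal4-DBD/mouse RORγ fusion under metallothionein promoter plus UAS-luciferase; compound 1 h, then 700 uM CuSO4 induction for 20 h at ambient temperature; inhibition read as reduced luminescence.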
ALOX12 inh = blocks human arachidonate 12S-lipoxygenase; purified 12hLO, xylenol orange hydroperoxide absorbance; AID 1671190; 580,000 compounds, 1.1% hits; Potency, µM (highest dose often 108 µM), inactives show at the highest dose activity change, negative = inhibition, most hits filed as inhibitors
Target sequence (P18054 whole entry, looked up): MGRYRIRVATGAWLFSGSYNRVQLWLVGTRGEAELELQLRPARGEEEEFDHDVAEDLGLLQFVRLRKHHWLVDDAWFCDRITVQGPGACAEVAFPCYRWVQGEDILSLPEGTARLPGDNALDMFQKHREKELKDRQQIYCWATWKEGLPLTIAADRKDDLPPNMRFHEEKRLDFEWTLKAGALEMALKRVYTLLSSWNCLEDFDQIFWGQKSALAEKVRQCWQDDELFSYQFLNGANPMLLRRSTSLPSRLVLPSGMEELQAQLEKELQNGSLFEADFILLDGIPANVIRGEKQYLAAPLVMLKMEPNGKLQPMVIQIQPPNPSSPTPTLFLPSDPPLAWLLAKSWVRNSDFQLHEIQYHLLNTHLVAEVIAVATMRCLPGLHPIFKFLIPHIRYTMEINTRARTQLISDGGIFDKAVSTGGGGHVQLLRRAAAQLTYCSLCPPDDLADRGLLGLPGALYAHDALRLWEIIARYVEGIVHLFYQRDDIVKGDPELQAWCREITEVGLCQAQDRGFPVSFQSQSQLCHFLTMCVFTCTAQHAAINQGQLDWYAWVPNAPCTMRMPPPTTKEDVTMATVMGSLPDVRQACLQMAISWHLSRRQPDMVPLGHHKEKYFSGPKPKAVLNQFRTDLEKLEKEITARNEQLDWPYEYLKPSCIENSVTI
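Purified human 12hLO (150 nM final) in 25 mM Hepes, 0.01% Triton X-100, pH 7.0 was preincubated 15 min at room temperature with compound. Then 40 uM arachidonic acid was added, 30 min. Hydroperoxide was read by Fe-XO absorbance ratio 573/405 nm.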
DT40 TDP1 no CPT = qHTS for Inhibitors of human tyrosyl-DNA phosphodiesterase 1 (TDP1): qHTS in cells in absence of CPT; DT40 Tdp1-/- hTDP1 cells, no CPT, ATP luminescence, 48 h; Potency, µM (series often up to 46.2 µM), inactives show at the highest dose activity change, negative = growth inhibition, actives largely listed as inhibitors; 420,000 compounds, 15% hits; also: nearly all actives have a fitted effect of over 55% in size
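DT40 Tdp1-/-;hTDP1 cells, no CPT (DMSO vehicle only), 400 cells/well; compounds pin-transferred; ≥48 hr, 37 °C; CellTiter-Glo 30 min RT dark, luminescence read.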
The depositor's hits bear a star; ? = inconclusive; . = not tested or not shown; [ ] = dose if it differs, or a comment. Calls follow the shape of the dose curve; as a rule, active = well fitted curve in the direction sought with a large enough effect; inconclusive = small, poorly fitted or top-dose-only effect, or another doubt; inactive = no such curve, though single readings can be large; an effect the other way counts as inactive or inconclusive. % is scaled to controls: 0 for no effect and ±100 for the full control effect; potency is read from the fitted curve at half-maximal effect.

SMILES	Gal4-VP16 FLuc	ELG1 repair inh	TDP1 cell CPT	RORgamma inh	ALOX12 inh	DT40 TDP1 no CPT
CCCCn1c(-c2ccco2)n[nH]c1=S	7.08µM*	16.0%	4.8%	4.47µM*	?	1.7%
NC(=O)C1CCN(C(=O)COC(=O)c2cc3ccccc3[nH]2)CC1	.	.	.	.	5.8%	.
CC(CC(=O)c1ccc(F)cc1)N1CCN(c2ccccc2)CC1 (configuration not stated)	.	.	18.4µM*	.	?	?
COc1ccc(CN2Cc3ccccc3OC(c3ccccc3OC)C2)cc1O (configuration not stated)	.	.	2.8%[9.04 µM]	.	?	?
CC(=O)N1CCC(N2C[C@@H]3OCC(=O)N(CC(N)=O)[C@@H]3C2)CC1	.	.	.	.	58.8%[176 µM]	.
Cc1ccc(-n2ncc(C(=O)Nc3ccc4c(c3)OCO4)c2C2CCN(C(=O)OC(C)(C)C)CC2)c(C)c1	.	.	?	.	-4.9%	29.1µM*
Cc1ccc(S(=O)(=O)NN=C(c2ccccc2)c2cccs2)cc1	.	.	-19.2%	.	?	11.6µM*
COc1cccc(-c2nnc3sc(C4CCCCC4)nn23)c1	-11.3%	4.61µM*	18.4µM*	9.8%	-19.1%	20.6µM*
CCOC(=O)c1cn(C)nc1S(=O)(=O)N1CCOCC1	.	.	.	.	11.2µM*	.
CCN1CCN(CCCNC(=O)CCc2nc(-c3ccc(OC)cc3)no2)CC1	-3.2%[10 µM]	0.4%	-13.4%	-1.8%	-6.5%	2.6%
CC[C@H]1CN(C(=O)C(C)(C)C)CC[C@H]1CC(=O)O	.	.	.	.	4.3%[176 µM]	.
Cc1cccc(C(=O)Nc2ccc(NC(=O)c3ccccc3)cc2)c1	8.8%	-15.3%	?	16.6%	?	?
Cn1nnnc1-c1cccc(NS(=O)(=O)c2ccc(F)cc2F)c1	.	.	.	.	-5.0%	.
COC(=O)C[C@H]1c2ccccc2S(=O)(=O)N1c1cccc(OC)c1	.	.	?	.	?	-18.1%
CCn1cc(/C=N/NC(=O)c2ccc(C#N)cc2F)c2ccccc21	10µM*	?	-24.4%	-140.0%	14.7%	-26.1%
CC(C)n1c(O)c(N=NC(=O)CNC(=O)CCc2ccccc2)c2ccccc21	-1.9%	0.0%	5.5%	1.0%	0.0%	?
Cc1cc(NCCN2CCOCC2)n2ncc(-c3ccccc3)c2n1	10µM*	?	-15.6%	3.55µM*	16.2%	-21.9%
CC(=O)Nc1ccc(CNC[C@H]2Cn3cc(-c4ccc(C)cc4)nc3CO2)cc1	.	.	.	.	31.8%[176 µM]	.
CCc1nc(N2CCCCC2)c2oc3ccccc3c2n1	-22.9%	.	?	15.8µM*	-13.3%	?
COc1cc2oc(=O)cc(-c3cccc(-c4cccc(C)c4)c3)c2c(OC)c1OC	-3.7%	20.6µM*	?	10.0%	?	23.1µM*
CCSc1ccc([C@@H]2[C@H]3C(=O)N(C)C(=O)[C@H]3[C@]3(C(=O)OC)CCCCN23)cc1	.	-18.9%	?	.	-9.3%	16.4µM*
CCOC(=O)C1CCCN(c2c(Nc3ccc(C)c(C)c3)c(=O)c2=O)C1 (configuration not stated)	-4.3%	-15.4%	16.4µM*	-3.3%	?	?
CC(C)(C)c1ccc(C(=O)Nc2ccc(C(O)[C@H]3COCC(=O)N3)cc2)cc1 (some centres not stated)	.	.	.	.	-17.4%[176 µM]	.
CCCCCCOc1ccc(/C(C)=N/NC2=NCCN2)cc1[N+](=O)[O-]	?	-2.3%	?	?	-14.2%	10.3µM*
O=C(Cc1ccccc1)N/N=C/c1cc(Br)cc(Cl)c1O	1.26µM*	?	3.66µM*	0.562µM*	?	2.31µM*
SMILES	Gal4-VP16 FLuc	ELG1 repair inh	TDP1 cell CPT	RORgamma inh	ALOX12 inh	DT40 TDP1 no CPT
CNCc1cc(Cl)cc(OC)c1OCc1ccccc1	.	.	.	.	7.5%	.
CN1CCN(C(=O)c2ccc(-c3cccs3)s2)CC1	?	?	-0.4%	?	0.0%	-3.1%
CCCCC(=O)NC(=S)NNC(=O)CC#N	-0.2%	-0.9%	-19.8%	?	6.9%	-19.2%
Cc1cc(S(=O)(=O)N[C@H]2[C@H]3CCO[C@H]3[C@@H]2N2CCCCC2)n(C)n1	.	.	.	.	9.3%	.
Cc1cccc(C)c1-n1nnnc1Sc1nnnn1-c1ccccc1	.	.	.	.	1.9%	.
COc1ccccc1-c1cncnc1NCc1cnc(C)cn1	2.6%	.	?	5.5%	?	-26.7%

Screening data (PubChem BioAssay)
